Reference: the supplement of paper PMC11001985

Assays:
Assay in all cases: lysine labeling ratio R10:1 (500 µM / 50 µM probe), SILAC-ABPP in living cells; higher = lower intrinsic lysine reactivity toward the probe, active = 2 or less
Settings in all cases: HeLa; probe concentrations 500 vs 50 µM
[1] = target: ACLY (lysine site: K1080) (UniProt P53396)
Summary of the method: (§1)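 Living SILAC light and heavy HeLa cells in PBS at room temperature were treated with an alkyne-tagged, disulfide-linked lysine probe at 50 µM or 500 µM, with forward and reverse label swaps. The mixed lysates were clicked to biotin-azide, digested with trypsin, captured on neutravidin, released with DTT, alkylated and run by LC-MS/MS on a TIMS-TOF Pro. R for each lysine is the filtered median high-probe/low-probe MS1 peptide ratio, taken again as the median over forward and reverse replicates. Any value above 20 is set to 20.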

ACLY (lysine site: K272) = ACLY (lysine site: K272) (UniProt P53396)
Summary of the method: as §1

ACLY (lysine site: K780) = ACLY (lysine site: K780) (UniProt P53396)
Summary of the method: as §1

ACLY (lysine site: K836) = ACLY (lysine site: K836) (UniProt P53396)
Summary of the method: as §1

ACLY (lysine site: K968) = ACLY (lysine site: K968) (UniProt P53396)
Summary of the method: as §1

ACLY (lysine site: K978) = ACLY (lysine site: K978) (UniProt P53396)
Summary of the method: as §1

[2] = target: ADAM10 (lysine site: K273) (UniProt O14672)
Summary of the method: as §1

[3] = target: ADAM10 (lysine site: K410) (UniProt O14672)
Summary of the method: as §1

[4] = target: ADAM10 (lysine site: K601) (UniProt O14672)
Summary of the method: as §1

[5] = target: BACE2 (lysine site: K299) (UniProt Q9Y5Z0)
Summary of the method: as §1

BSG (lysine site: K264) = BSG (lysine site: K264) (UniProt P35613)
Summary of the method: as §1

CALR (lysine site: K159) = CALR (lysine site: K159) (UniProt P27797)
Summary of the method: as §1

CALR (lysine site: K360) = CALR (lysine site: K360) (UniProt P27797)
Summary of the method: as §1

CALR (lysine site: K64) = CALR (lysine site: K64) (UniProt P27797)
Summary of the method: as §1

CAV1 (lysine site: K47) = CAV1 (lysine site: K47) (UniProt Q03135)
Summary of the method: as §1

CDC37 (lysine site: K60) = CDC37 (lysine site: K60) (UniProt Q16543)
Summary of the method: as §1

[6] = target: CSDE1 (lysine site: K307) (UniProt O75534)
Summary of the method: as §1

CSTB (lysine site: K91) = CSTB (lysine site: K91) (UniProt P04080)
Summary of the method: as §1

[7] = target: DDX50 (lysine site: K271) (UniProt Q9BQ39)
Summary of the method: as §1

[8] = target: DDX50 (lysine site: K432) (UniProt Q9BQ39)
Summary of the method: as §1

GART (lysine site: K251) = GART (lysine site: K251) (UniProt P22102)
Summary of the method: as §1

[9] = target: HNRNPF (lysine site: K224) (UniProt P52597)
Summary of the method: as §1

[10] = target: HNRNPF (lysine site: K87) (UniProt P52597)
Summary of the method: as §1

[11] = target: HNRNPF (lysine site: K98) (UniProt P52597)
Summary of the method: as §1

[12] = target: HYOU1 (lysine site: K797) (UniProt Q9Y4L1)
Summary of the method: as §1

[13] = target: ITIH2 (lysine site: K148) (UniProt P19823)
Summary of the method: as §1

[14] = target: ITIH2 (lysine site: K150) (UniProt P19823)
Summary of the method: as §1

[15] = target: ITIH2 (lysine site: K190) (UniProt P19823)
Summary of the method: as §1

[16] = target: LMAN2 (lysine site: K303) (UniProt Q12907)
Summary of the method: as §1

MDH2 (lysine site: K185) = MDH2 (lysine site: K185) (UniProt P40926)
Summary of the method: as §1

[17] = target: NCR3LG1 (lysine site: K101) (UniProt Q68D85)
Summary of the method: as §1

[18] = target: NECTIN2 (lysine site: K97) (UniProt Q92692)
Summary of the method: as §1

PHB (lysine site: K240) = PHB (lysine site: K240) (UniProt P35232)
Summary of the method: as §1

[19] = target: PODXL (lysine site: K385) (UniProt O00592)
Summary of the method: as §1

[20] = target: PODXL (lysine site: K394) (UniProt O00592)
Summary of the method: as §1

Measured: lysine labeling ratio R10:1

NECTIN2 (lysine site: K97), sequence (Q92692 whole entry): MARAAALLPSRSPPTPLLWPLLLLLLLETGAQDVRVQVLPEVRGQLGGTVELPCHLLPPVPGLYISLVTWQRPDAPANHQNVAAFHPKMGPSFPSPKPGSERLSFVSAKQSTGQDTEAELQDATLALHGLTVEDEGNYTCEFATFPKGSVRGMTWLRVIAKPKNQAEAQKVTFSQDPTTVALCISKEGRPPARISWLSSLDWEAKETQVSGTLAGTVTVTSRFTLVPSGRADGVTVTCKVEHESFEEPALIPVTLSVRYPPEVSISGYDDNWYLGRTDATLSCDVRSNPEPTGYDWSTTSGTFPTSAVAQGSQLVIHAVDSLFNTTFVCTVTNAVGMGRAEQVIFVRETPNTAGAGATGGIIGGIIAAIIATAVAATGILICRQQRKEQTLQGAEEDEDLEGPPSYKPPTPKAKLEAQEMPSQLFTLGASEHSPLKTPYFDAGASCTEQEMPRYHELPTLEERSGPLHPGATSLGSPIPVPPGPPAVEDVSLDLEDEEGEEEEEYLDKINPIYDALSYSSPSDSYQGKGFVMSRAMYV
CAV1 (lysine site: K47), sequence (Q03135 whole entry): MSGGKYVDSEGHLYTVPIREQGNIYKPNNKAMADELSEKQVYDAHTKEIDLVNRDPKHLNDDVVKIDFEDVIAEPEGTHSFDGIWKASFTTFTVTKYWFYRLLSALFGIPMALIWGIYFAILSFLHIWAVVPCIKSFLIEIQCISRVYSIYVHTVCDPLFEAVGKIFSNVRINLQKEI
HNRNPF (lysine site: K224), sequence (P52597 whole entry): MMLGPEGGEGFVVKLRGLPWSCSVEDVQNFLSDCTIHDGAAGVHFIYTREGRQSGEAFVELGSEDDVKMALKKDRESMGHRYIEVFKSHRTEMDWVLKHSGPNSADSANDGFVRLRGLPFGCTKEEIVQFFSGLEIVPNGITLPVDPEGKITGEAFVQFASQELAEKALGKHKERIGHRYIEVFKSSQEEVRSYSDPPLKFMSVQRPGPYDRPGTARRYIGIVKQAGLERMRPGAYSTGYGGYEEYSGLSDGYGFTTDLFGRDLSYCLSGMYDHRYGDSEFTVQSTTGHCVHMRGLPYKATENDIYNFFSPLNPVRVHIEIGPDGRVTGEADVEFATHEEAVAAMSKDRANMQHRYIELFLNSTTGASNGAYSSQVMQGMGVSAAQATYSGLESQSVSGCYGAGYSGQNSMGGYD
HNRNPF (lysine site: K87), sequence (P52597 whole entry): as above
HNRNPF (lysine site: K98), sequence (P52597 whole entry): as above
MDH2 (lysine site: K185), sequence (P40926 whole entry): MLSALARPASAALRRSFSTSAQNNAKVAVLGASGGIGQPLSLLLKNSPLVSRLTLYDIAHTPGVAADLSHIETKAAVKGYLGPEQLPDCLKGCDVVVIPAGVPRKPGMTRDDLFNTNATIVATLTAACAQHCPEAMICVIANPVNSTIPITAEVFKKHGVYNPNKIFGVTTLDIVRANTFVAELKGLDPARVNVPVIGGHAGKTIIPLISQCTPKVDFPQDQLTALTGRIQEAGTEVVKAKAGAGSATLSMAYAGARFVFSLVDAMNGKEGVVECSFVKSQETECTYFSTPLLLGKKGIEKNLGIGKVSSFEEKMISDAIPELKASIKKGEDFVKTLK
CSTB (lysine site: K91), sequence (P04080 whole entry): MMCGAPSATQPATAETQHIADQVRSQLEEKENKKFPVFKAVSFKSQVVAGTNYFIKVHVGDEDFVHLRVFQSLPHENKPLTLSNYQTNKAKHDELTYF
ITIH2 (lysine site: K148), sequence (P19823 whole entry): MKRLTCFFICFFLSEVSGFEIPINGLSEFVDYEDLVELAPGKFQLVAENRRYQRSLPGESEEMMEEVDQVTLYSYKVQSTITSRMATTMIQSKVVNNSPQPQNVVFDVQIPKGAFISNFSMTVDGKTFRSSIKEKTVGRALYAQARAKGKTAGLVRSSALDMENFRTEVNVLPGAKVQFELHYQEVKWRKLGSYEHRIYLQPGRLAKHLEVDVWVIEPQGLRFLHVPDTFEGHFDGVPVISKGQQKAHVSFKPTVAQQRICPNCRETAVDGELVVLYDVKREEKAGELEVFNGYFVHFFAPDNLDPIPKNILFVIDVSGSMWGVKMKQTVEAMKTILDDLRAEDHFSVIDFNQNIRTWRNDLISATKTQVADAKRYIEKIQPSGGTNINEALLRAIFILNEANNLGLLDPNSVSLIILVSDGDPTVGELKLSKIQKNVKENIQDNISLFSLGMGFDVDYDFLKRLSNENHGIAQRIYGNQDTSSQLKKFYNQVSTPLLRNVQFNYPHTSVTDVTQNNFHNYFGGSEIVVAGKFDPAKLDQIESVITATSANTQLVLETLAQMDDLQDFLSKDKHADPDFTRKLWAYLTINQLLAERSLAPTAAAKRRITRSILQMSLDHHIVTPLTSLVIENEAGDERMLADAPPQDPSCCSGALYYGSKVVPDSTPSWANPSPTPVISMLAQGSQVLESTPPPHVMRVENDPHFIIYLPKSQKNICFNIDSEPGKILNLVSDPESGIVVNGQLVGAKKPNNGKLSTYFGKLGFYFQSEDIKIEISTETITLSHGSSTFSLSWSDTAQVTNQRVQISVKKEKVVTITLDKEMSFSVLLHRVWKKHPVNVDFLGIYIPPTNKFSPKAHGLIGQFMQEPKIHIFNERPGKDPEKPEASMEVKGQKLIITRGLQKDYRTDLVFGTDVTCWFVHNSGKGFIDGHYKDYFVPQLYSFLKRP
ITIH2 (lysine site: K150), sequence (P19823 whole entry): as above
ITIH2 (lysine site: K190), sequence (P19823 whole entry): as above
DDX50 (lysine site: K271), sequence (Q9BQ39 whole entry): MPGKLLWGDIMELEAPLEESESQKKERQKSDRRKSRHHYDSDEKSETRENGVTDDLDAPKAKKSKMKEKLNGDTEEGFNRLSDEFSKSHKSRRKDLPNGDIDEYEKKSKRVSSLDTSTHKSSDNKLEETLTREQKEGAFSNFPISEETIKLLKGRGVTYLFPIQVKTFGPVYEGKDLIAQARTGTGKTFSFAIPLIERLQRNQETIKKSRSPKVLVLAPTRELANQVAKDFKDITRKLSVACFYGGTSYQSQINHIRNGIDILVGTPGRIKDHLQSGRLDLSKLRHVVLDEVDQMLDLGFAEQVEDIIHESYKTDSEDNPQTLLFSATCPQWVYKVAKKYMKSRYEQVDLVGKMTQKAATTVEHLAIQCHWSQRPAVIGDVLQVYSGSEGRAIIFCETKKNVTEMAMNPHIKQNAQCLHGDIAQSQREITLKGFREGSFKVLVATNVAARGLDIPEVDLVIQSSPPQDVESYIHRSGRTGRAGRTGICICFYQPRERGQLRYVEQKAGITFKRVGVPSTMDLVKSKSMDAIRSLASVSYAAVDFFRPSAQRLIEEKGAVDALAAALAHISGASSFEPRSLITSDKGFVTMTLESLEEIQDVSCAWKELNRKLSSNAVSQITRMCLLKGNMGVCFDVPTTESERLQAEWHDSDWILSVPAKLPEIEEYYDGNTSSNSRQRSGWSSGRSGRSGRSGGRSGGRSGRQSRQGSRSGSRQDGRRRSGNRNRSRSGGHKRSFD
DDX50 (lysine site: K432), sequence (Q9BQ39 whole entry): as above
ACLY (lysine site: K1080), sequence (P53396 whole entry): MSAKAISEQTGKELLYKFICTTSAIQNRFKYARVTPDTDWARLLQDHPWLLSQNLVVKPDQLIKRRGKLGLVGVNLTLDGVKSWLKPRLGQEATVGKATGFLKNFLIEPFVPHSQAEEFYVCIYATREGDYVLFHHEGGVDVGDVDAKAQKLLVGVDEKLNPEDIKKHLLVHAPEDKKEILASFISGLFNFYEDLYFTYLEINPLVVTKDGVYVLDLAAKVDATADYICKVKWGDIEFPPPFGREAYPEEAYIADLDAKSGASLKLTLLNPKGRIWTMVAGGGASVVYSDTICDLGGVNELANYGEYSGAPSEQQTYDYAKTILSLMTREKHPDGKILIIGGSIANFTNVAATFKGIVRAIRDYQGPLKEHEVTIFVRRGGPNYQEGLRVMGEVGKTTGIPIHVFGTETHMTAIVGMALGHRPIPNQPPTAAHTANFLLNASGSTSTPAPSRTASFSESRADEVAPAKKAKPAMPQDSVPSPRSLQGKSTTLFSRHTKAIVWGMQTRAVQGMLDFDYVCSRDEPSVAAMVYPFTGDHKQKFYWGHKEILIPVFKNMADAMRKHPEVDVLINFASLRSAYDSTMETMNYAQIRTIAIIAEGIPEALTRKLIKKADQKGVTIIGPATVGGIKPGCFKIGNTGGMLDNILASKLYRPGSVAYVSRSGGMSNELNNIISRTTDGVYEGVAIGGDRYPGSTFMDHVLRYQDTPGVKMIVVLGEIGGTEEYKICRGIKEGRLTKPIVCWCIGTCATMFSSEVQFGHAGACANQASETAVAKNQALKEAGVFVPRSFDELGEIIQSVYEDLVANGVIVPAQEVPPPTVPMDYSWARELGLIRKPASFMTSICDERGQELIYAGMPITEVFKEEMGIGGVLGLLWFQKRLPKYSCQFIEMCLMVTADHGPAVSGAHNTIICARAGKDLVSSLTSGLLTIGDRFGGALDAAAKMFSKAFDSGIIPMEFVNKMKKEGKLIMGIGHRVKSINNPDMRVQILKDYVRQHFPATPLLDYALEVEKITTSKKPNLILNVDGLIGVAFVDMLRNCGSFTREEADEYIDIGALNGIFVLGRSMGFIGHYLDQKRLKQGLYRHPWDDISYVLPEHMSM
ACLY (lysine site: K272), sequence (P53396 whole entry): as above
ACLY (lysine site: K780), sequence (P53396 whole entry): as above
ACLY (lysine site: K836), sequence (P53396 whole entry): as above
ACLY (lysine site: K968), sequence (P53396 whole entry): as above
ACLY (lysine site: K978), sequence (P53396 whole entry): as above

C#CCNC(=O)CCSSCCC(=O)NCCc1ccc(C=O)c(C=O)c1
active: ACLY (lysine site: K780) 1.27 | [3] 1.51 | [4] 0.81 | [5] 1.18 | CALR (lysine site: K159) 1.52 | CAV1 (lysine site: K47) 1.22 | [6] 1.59 | [7] 0.745 | [8] 1.99 | [16] 1.72 | [18] 0.864 | PHB (lysine site: K240) 1.3 | [20] 0.785
inactive: [1] 6.28 | ACLY (lysine site: K272) 2.72 | ACLY (lysine site: K836) 3 | ACLY (lysine site: K968) 4.07 | ACLY (lysine site: K978) 2.77 | [2] 2.98 | BSG (lysine site: K264) 2.59 | CALR (lysine site: K360) 5.32 | CALR (lysine site: K64) 2.12 | CDC37 (lysine site: K60) 2.43 | CSTB (lysine site: K91) 4.21 | GART (lysine site: K251) 5.53 | [9] 6.19 | [10] 2.84 | [11] 3.88 | [12] 6.93 | [13] 3.03 | [14] 3.29 | [15] 4.46 | MDH2 (lysine site: K185) 3.9 | [17] 2.58 | [19] 9.63
